“And” between values parts separate entries of the source, which are not always exact repeats. Identical values can stand only once. The campaign covered roughly 5,500 compounds. About 2,000 (36%) were called active. Roughly 18% stayed inconclusive and do not appear here. No stated cut-off is given here; in the data, active means normalized growth mostly below about 0.91 (no sharp cut-off); inconclusive means no clear call, values can overlap the other calls; inactive means mostly above about 0.92. The list shows a part of the results.
Assay: chemical genetic growth profiling, strain panel (AID 1159580);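 further: tested at 20 µM; growth read once vehicle control cultures reached saturation at 30 °C; 1 = growth at the plate median or of vehicle wells; lower values mean less growth of the strain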
Details: S. cerevisiae deletion strains, growth OD
[1] = locus YAL013W, strain DEP1, active compounds read low
[2] = locus YMR263W, strain SAP30, active compounds read low

Measured: normalized growth

OC[C@H]1O[C@@H](n2cnc3c(NC4CCCC4)ncnc32)C(O)[C@H]1O (stereo partly specified)
inactive: [1] 0.994 | locus YAL040C, strain CLN3, active compounds read low 0.989 | locus YER002W, strain NOP16, active compounds read low 1.03 | locus YJR075W, strain HOC1, active compounds read low 1.01 | [2] 1.03 | locus YNL128W, strain TEP1, active compounds read low 1 | locus YNL175C, strain NOP13, active compounds read low 1.03 | locus YNL197C, strain WHI3, active compounds read low 1.04 | locus YNL224C, strain SQS1, active compounds read low 1 | locus YOR083W, strain WHI5 (second series), active compounds read low 1.03 | locus YPL055C, strain LGE1, active compounds read low 1.01

CC(=O)O[C@@H]1CC2C(C)(CC[C@H](O)C2(C)C)C2CC[C@]3(C)C(=CC(=O)O[C@H]3c3ccoc3)C21C (stereo partly specified)
inactive: [1] 0.999 | locus YAL021C, strain ccr4, active compounds read low 0.995 | locus YAL026C, strain drs2, active compounds read low 1 | locus YAL030W, strain snc1, active compounds read low 0.998 | locus YBL061C, strain skt5, active compounds read low 1.02 | locus YBR009C, strain hhf1, active compounds read low 1.02 | locus YBR021W, strain FUR4, active compounds read low 0.868 | locus YBR023C, strain chs3, active compounds read low 1 | locus YBR171W, strain sec66, active compounds read low 1 | locus YBR229C, strain ROT2, active compounds read low 1 | locus YBR231C, strain swc5, active compounds read low 1 | locus YBR279W, strain paf1, active compounds read low 1 | locus YCL011C, strain gbp2, active compounds read low 0.995 | locus YCL016C, strain dcc1, active compounds read low 1 | locus YCL029C, strain bik1, active compounds read low 0.999 | locus YCL061C, strain MRC1, active compounds read low 0.999 | locus YCL069W, strain vba3, active compounds read low 1.02 | locus YCR088W, strain abp1, active compounds read low 1 | locus YDL005C, strain med2, active compounds read low 0.986 | locus YDL035C, strain GPR1, active compounds read low 1.02 | locus YDL040C, strain nat1, active compounds read low 1 | locus YDL074C, strain BRE1, active compounds read low 1.02 | locus YDL101C, strain DUN1, active compounds read low 1 | locus YDL134C, strain PPH21, active compounds read low 0.984 | locus YDL185W, strain tfp1, active compounds read low 1 | locus YDL192W, strain arf1, active compounds read low 1 | locus YDR001C, strain nth1, active compounds read low 1 | locus YDR069C, strain doa4, active compounds read low 1.02 | locus YDR101C, strain arx1, active compounds read low 0.994 | locus YDR137W, strain rgp1, active compounds read low 0.988 | locus YDR150W, strain NUM1, active compounds read low 1.01 | locus YDR159W, strain sac3, active compounds read low 1.01 | locus YDR162C, strain NBP2, active compounds read low 1 | locus YDR195W, strain ref2 0.992 | locus YDR297W, strain sur2, active compounds read low 1 | locus YDR318W, strain mcm21, active compounds read low 0.993 | locus YDR334W, strain swr1, active compounds read low 1 | locus YDR335W, strain msn5, active compounds read low 1.02 | locus YDR388W, active compounds read low 0.996 | locus YDR392W, strain spt3, active compounds read low 0.952 | locus YDR502C, strain sam2, active compounds read low 0.975 | locus YEL003W, strain gim4, active compounds read low 1.02 | locus YEL037C, strain rad23, active compounds read low 1.01 | locus YEL061C, strain CIN8 (second series), active compounds read low 1.01 | locus YEL061C, strain CIN8, active compounds read low 1 | locus YER015W, strain faa2, active compounds read low 1 | locus YER016W, strain bim1, active compounds read low 0.99 | locus YER110C, active compounds read low 0.987 | locus YER111C, strain swi4, active compounds read low 0.998 | locus YER155C, strain BEM2 (second series), active compounds read low 1 | locus YER155C, strain BEM2, active compounds read low 0.993 | locus YER167W, strain BCK2, active compounds read low 1.01 | locus YFR010W, strain ubp6, active compounds read low 1.01 | locus YGL078C, strain dbp3, active compounds read low 0.993 | locus YGL086W, strain mad1, active compounds read low 0.996 | locus YGL167C, strain pmr1, active compounds read low 0.999 | locus YGL173C, strain kem1, active compounds read low 1.01 | locus YGL227W, strain vid30, active compounds read low 0.994 | locus YGL240W, strain doc1, active compounds read low 0.99 | locus YGL248W, strain PDE1, active compounds read low 1 | locus YGL253W, strain hxk2, active compounds read low 0.997 | locus YGR078C, strain PAC10, active compounds read low 0.995 | locus YGR135W, strain pre9, active compounds read low 0.959 | locus YGR229C, strain SMI1, active compounds read low 0.971 | locus YGR252W, strain gcn5, active compounds read low 0.946 | locus YHR013C, strain ard1, active compounds read low 0.983 | locus YHR027C, strain rpn1, active compounds read low 1.02 | locus YHR030C, strain SLT2, active compounds read low 0.996 | locus YHR079C, strain IRE1 (second series), active compounds read low 0.986 | locus YHR079C, strain IRE1, active compounds read low 0.994 | locus YHR094C, strain hxt1, active compounds read low 0.984 | locus YHR129C, strain ARP1, active compounds read low 1.01 | locus YHR142W, strain chs7, active compounds read low 1 | locus YHR200W, strain rpn10, active compounds read low 0.995 | locus YIL066C, strain RNR3, active compounds read low 1.02 | locus YIL073C, strain SPO22, active compounds read low 1.02 | locus YIL125W, strain kgd1, active compounds read low 0.992 | locus YIR030C, strain dcg1, active compounds read low 0.993 | locus YJL092W, strain hpr5, active compounds read low 1.01 | locus YJL095W, strain BCK1 (second series), active compounds read low 1.01 | locus YJL095W, strain BCK1, active compounds read low 1 and 0.986 | locus YJL115W, strain asf1, active compounds read low 0.994 | locus YJL129C, strain trk1, active compounds read low 0.99 | locus YJL134W, strain LCB3, active compounds read low 1 | locus YJL154C, strain vps35, active compounds read low 0.996 | locus YJL164C, strain tpk1, active compounds read low 1 | locus YJL166W, strain qcr8, active compounds read low 1 | locus YJL168C, strain set2, active compounds read low 0.994 | locus YJL187C, strain SWE1 (second series), active compounds read low 1 | locus YJR043C, strain POL32, active compounds read low 1.05 | locus YJR066W, strain TOR1, active compounds read low 0.886 | locus YKL009W, strain mrt4, active compounds read low 0.985 | locus YKL068W, active compounds read low 0.997 | locus YKL085W, strain MDH1 (second series), active compounds read low 0.99 | locus YKL085W, strain MDH1, active compounds read low 0.99 | locus YKL160W, strain elf1, active compounds read low 0.991 | locus YKR001C, strain vps1, active compounds read low 0.978 | locus YKR026C, strain gcn3, active compounds read low 0.995 | locus YKR091W, strain srl3, active compounds read low 0.998 | locus YLL001W, strain dnm1, active compounds read low 0.993 | locus YLL026W, active compounds read low 0.989 | locus YLL041C, strain sdh2, active compounds read low 0.989 | locus YLR027C, strain aat2, active compounds read low 1.01 | locus YLR039C, strain RIC1, active compounds read low 1.05 | locus YLR058C, strain SHM2, active compounds read low 1 | locus YLR102C, strain apc9, active compounds read low 0.99 | locus YLR113W, strain HOG1, active compounds read low 1.04 | locus YLR221C, strain rsa3, active compounds read low 1 | locus YLR258W, strain gsy2, active compounds read low 1.01 | locus YLR262C, strain YPT6 (second series), active compounds read low 1.01 | locus YLR262C, strain YPT6, active compounds read low 1.03 | locus YLR268W, strain sec22, active compounds read low 0.988 | locus YLR320W, strain mms22, active compounds read low 0.992 | locus YLR342W, strain FKS1, active compounds read low 0.994 | locus YLR357W, strain rsc2, active compounds read low 0.984 | locus YLR370C, strain arc18, active compounds read low 0.998 | locus YLR371W, strain rom2, active compounds read low 1 | locus YLR384C, strain iki3, active compounds read low 0.978 | locus YLR418C, strain cdc73, active compounds read low 0.948 | locus YML016C, strain PPZ1, active compounds read low 1.01 | locus YML032C, strain rad52, active compounds read low 0.984 | locus YML120C, strain ndi1, active compounds read low 1 | locus YML124C, strain tub3, active compounds read low 0.985 | locus YMR058W, strain fet3, active compounds read low 1.01 | locus YMR078C, strain ctf18, active compounds read low 0.996 | locus YMR125W, strain sto1, active compounds read low 1.02 | locus YMR129W, active compounds read low 0.989 | locus YMR205C, strain PFK2, active compounds read low 0.995 | locus YMR223W, strain ubp8, active compounds read low 0.99 | locus YMR231W, strain pep5, active compounds read low 1 | [2] 0.998 | locus YMR307W, strain GAS1, active compounds read low 1.08 | locus YNL067W, strain RPL9B, active compounds read low 0.989 | locus YNL071W, strain lat1, active compounds read low 1.01 | locus YNL153C, strain GIM3, active compounds read low 1.01 | locus YNL183C, strain NPR1, active compounds read low 0.935 | locus YNL209W, strain ssb2, active compounds read low 0.994 | locus YNL233W, strain BNI4, active compounds read low 0.991 | locus YNL248C, strain rpa49, active compounds read low 0.975 | locus YNL250W, strain rad50, active compounds read low 0.989 | locus YNL271C, strain bni1, active compounds read low 1 | locus YNL298W, strain CLA4, active compounds read low 0.985 | locus YNL307C, strain MCK1, active compounds read low 0.98 | locus YNL322C, strain KRE1 (second series), active compounds read low 0.971 | locus YNL322C, strain KRE1, active compounds read low 1.01 | locus YNR049C, strain mso1, active compounds read low 0.993 | locus YNR052C, strain pop2, active compounds read low 0.991 | locus YOL012C, strain htz1 0.837 | locus YOL147C, strain pex11, active compounds read low 0.983 | locus YOR001W, strain rrp6, active compounds read low 1.01 | locus YOR061W, strain CKA2, active compounds read low 1 | locus YOR069W, strain VPS5, active compounds read low 1 | locus YOR070C, strain gyp1, active compounds read low 0.993 | locus YOR080W, strain dia2, active compounds read low 0.99 | locus YOR083W, strain WHI5, active compounds read low 0.988 | locus YOR106W, strain vam3, active compounds read low 1 | locus YOR136W, strain idh2, active compounds read low 0.989 | locus YOR144C, strain elg1, active compounds read low 0.991 | locus YOR184W, strain ser1, active compounds read low 0.992 | locus YOR231W, strain MKK1, active compounds read low 0.958 | locus YOR265W, strain rbl2, active compounds read low 1.02 | locus YOR270C, strain vph1, active compounds read low 0.965 | locus YOR290C, strain snf2, active compounds read low 0.993 | locus YOR316C, strain cot1, active compounds read low 0.989 | locus YPL051W, strain arl3, active compounds read low 0.974 | locus YPL078C, strain atp4, active compounds read low 0.988 | locus YPL106C, strain sse1, active compounds read low 0.996 | locus YPL240C, strain hsp82, active compounds read low 1 | locus YPL241C, strain CIN2, active compounds read low 1 | locus YPL256C, strain CLN2, active compounds read low 0.991 | locus YPR119W, strain clb2, active compounds read low 0.994 | locus YPR141C, strain kar3, active compounds read low 0.987 | locus YPR163C, strain tif3, active compounds read low 0.98 | locus YPR167C, strain met16, active compounds read low 0.979 | strain wtn01, active compounds read low 0.995
